This is a sample that favours compounds with a hit; in the whole collection about 7.8% have one here.
HCV inhibitor: blocks hepatitis C virus | Huh7.5.1 HCVcc-Cre infection, luciferase reporter, 44 h | Potency, µM (doses to about 41.8 µM), for the others: at the highest dose activity change, negative = inhibition, hits mostly inhibitors | 3.4% of 340,000 active | AID 651820; active means well fitted inhibition curve with a large enough effect; inconclusive means small, poorly fitted or top-dose-only effect, or another doubt; inactive means no such curve, though single readings can be large or run the other way; further: potency means the concentration at half of the fitted maximal effect
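Luciferase read-out (15 sec integration) after a 15 min room-temperature substrate step quantifies HCVcc-Cre infection. Cells, 1,000 per well, had compound added 4 h post-plating, then virus at ~0.5 moi, and were cultured 44 h.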
Lassa entry inh: inhibitors of Lassa virus binding or cell entry | Potency, µM (series often up to 37.9 µM), inactives show top-dose activity change, negative = inhibition, usual class: inhibitors | 1.2% of 300,000 active | Lassa virus pseudotype entry inhibition, cell reporter; calls by dose curve; tested in HEK293 cells; further: potency means the concentration at half of the fitted maximal effect; nearly all actives have a fitted effect of over 50% in size
VACV Venus inh: inhibitors of vaccinia virus (Venus reporter); Vaccinia virus Venus reporter expression, fluorescence; Potency, µM (doses to about 36.5 µM), inactives show at the top dose activity change, negative = inhibition, usual class: inhibitors; 0.46% of 330,000 active; calls by dose curve; tested in A549 cells; further: potency means the concentration at half of the fitted maximal effect; nearly all actives have a fitted effect of over 30% in size
HCMV inh: blocks human cytomegalovirus replication. activity change, negative = inhibition, % at 57.5 µM. 4.5% of 410,000 active. HFF cells, HCMV-luciferase reporter, 72 h; stronger effect = lower value. AID 1259415; in the data active means activity change below about -60%; inconclusive means no clear call, values can overlap the other calls; inactive means above about -39%
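Two-dose cell screen: HFF monolayers treated with compounds and infected with luciferase-expressing HCMV at 1 PFU/cell, 72 h at 37C, then lysed for luciferase measurement.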
MARV entry inh: Marburg virus entry inhibition; AID 540276; 1.8% of 300,000 active; Potency, µM (doses to about 37.8 µM), for inactives: top-dose activity change, negative = inhibition, usual class: inhibitors; Marburg virus pseudotyped entry inhibition, cell reporter; calls by dose curve; tested in HEK293 cells; further: potency means the concentration at half of the fitted maximal effect
VACV mCherry inh: inhibitors of vaccinia virus infection (mCherry reporter signal); Vaccinia virus mCherry reporter infection, fluorescence; Potency, µM (doses to about 36.5 µM), without a hit: at the highest dose activity change, negative = inhibition, usual class: inhibitors; 0.63% of 310,000 active; AID 720579; calls by dose curve; tested in A549 cells; further: potency means the concentration at half of the fitted maximal effect; nearly all actives have a fitted effect of over 35% in size
The depositor's hits bear a star; i = inactive; ? = inconclusive; nt = not tested or not shown; [ ] = another dose, or the depositor's remark. On the % scale 0 is the no-effect control and ±100 the full control effect.

SMILES | HCV inhibitor | Lassa entry inh | VACV Venus inh | HCMV inh | MARV entry inh | VACV mCherry inh
COC(=O)c1sc2nc(C)cc(C)c2c1N | 10% | 21%[46.1 µM] | 3% | -18 | ? | -15%
CSCCC(NC(=O)c1ccccc1Br)C(=O)NCc1ccc(F)cc1 (centres undefined) | 5% | nt | nt | -63* | nt | nt
CCOc1cc(C(=O)OCC(=O)c2c[nH]c3ccccc23)ccc1OCC(=O)N1CCOCC1 | ? | -4% | -12% | 52 | 1%[46.1 µM] | -15%
CN1[C@@H]2CC[C@H]1CC(OC1c3ccccc3CCc3ccccc31)C2 (some centres undefined) | 1.3µM* | nt | -24% | -38 | nt | -15%
O=C(CN(CCc1ccccc1)S(=O)(=O)c1ccccc1)NCc1ccc(Cl)cc1 | nt | ? | -11% | 9 | nt | -18%
Cc1cn(C)c(CC(=O)Nc2cccc(Cl)c2C)c1C(=O)O | nt | 7%[46.1 µM] | -5% | 8 | nt | -16%
Cc1nnc(N2CCCC(C(=O)NCc3ccccc3)C2)c2nn(-c3ccccc3)c(C)c12 (centres undefined) | nt | 17%[46.1 µM] | -18% | 1 | nt | -20%
CC(NC(=O)c1cc(Br)ccc1Br)c1ccccc1 (centres undefined) | nt | nt | nt | -12 | nt | nt
CC1CC1c1ccc(/C=C(\C#N)C(=O)Nc2cc(Cl)ccc2Cl)o1 (centres undefined) | ? | 3% | -15% | 15 | ? | i
CCN(CC)c1cc(C)c2cc(NC(=O)c3ccccc3OC)ccc2n1 | 10µM* | ? | ? | -60* | ? | -18%
O=C(NCc1ccc(F)cc1)C(c1ccccc1)c1ccccc1 | -6% | nt | nt | -11 | nt | nt
CCCCN(C(=O)CCC(=O)O)[C@H]1CC(=O)N(c2ccc(OCCC)cc2)C1=O | nt | nt | nt | nt | 4% | nt
Cc1c(Cl)cccc1NC(=O)Cn1nnc2sc3c(c2c1=O)CCCC3 | nt | 11%[46.1 µM] | -8% | -4 | 0%[46.1 µM] | -11%
COc1cc2c(cc1NC(=O)Nc1ccccc1)oc1ccccc12 | 5µM* | -19% | ? | -28 | -4% | nt
C=CCOc1ccc([C@H]2/C(=C(/O)c3ccc(F)cc3)C(=O)C(=O)N2CCCN(C)C)cc1 | nt | nt | nt | nt | 21% | nt
O=C(CCc1ccccc1)NCc1ccncc1 | 10% | nt | nt | 32 | nt | nt
Nc1ccccc1SCc1ccccc1Cl | 6% | -4% | -12% | -66* | ? | -20%
Cc1nn(-c2ccccc2)c(C)c1C(=O)OCC(=O)NC(=O)NC1CCCC1 | 8.9µM* | -16% | ? | -19 | -20% | nt
C=CCn1c(-c2ccc(Cl)cc2)cnc1SC(C)C(=O)NC(N)=O (centres undefined) | ? | -5% | -11% | -74* | -8%[46.1 µM] | -3%
COc1cc(C2C(C#N)=C(N)OC3=C2C(=O)CC(C)(C)C3)cc2c1OCO2 (centres undefined) | 10µM* | ? | -19% | 0 | -1% | -14%
FC(F)(F)c1cccc(-c2cc(C3CCNCC3)[nH]n2)c1 | ? | ? | -12% | -72* | ? | -21%
Cc1c(NS(=O)(=O)c2ccccc2)ccc([N+](=O)[O-])c1Cl | -14% | ? | ? | -65* | ? | ?
CCOC(=O)c1c(C)c2c(=O)[nH]cnc2n1-c1ccccc1 | -30% | nt | nt | -62* | nt | nt
C[C@@]1(CO)[C@H](O)CC[C@@]2(C)[C@H]1CC[C@H]1C[C@@H]3C[C@@]12CC[C@]3(O)CO | -20%[8.37 µM] | ? | -34%[60.7 µM] | nt | 0.52µM* | -34%[60.7 µM]
COc1ccc(-c2cccc3c2OC(CNC(=O)c2ccccc2-n2cccn2)C3)nn1 (centres undefined) | nt | nt | 8% | nt | nt | -6%
SMILES | HCV inhibitor | Lassa entry inh | VACV Venus inh | HCMV inh | MARV entry inh | VACV mCherry inh
Cc1ccc(NC(=O)C2CCCN(C(=O)c3ccc(Cl)cc3)C2)cc1S(=O)(=O)N1CCOCC1 (centres undefined) | 4µM* | ? | -26% | -72* | ? | i
COc1ccc(C(NC(=O)C2CCN(CCCOc3ccccc3)CC2)c2cccs2)cc1 (centres undefined) | nt | nt | -10% | -103* | nt | i
Cc1ccc(C(=O)C[n+]2ccc(Cc3ccccc3)cc2)cc1 | ? | ? | -7% | -88* | ? | -14%
CC(C)NC(=O)C(c1ccccc1)N1Cc2ccccc2C1=O (centres undefined) | nt | -1%[46.1 µM] | -14% | -28 | nt | i
O=C(NCCNCC(O)COc1ccc(O)cc1)N1CCOCC1 (centres undefined) | 0.32µM* | nt | -19% | 26 | ? | i
COc1ccc(/C=C/C(=O)c2ccc(OC)cc2OC)cc1 | ? | nt | -10% | -30 | nt | ?
CCOC(=O)N1CCN(S(=O)(=O)c2ccc(C(=O)Nc3nnc(CC)o3)cc2)CC1 | 21% | ? | -12% | 14 | 3% | -20%
CCOC(=O)c1sc2nc(C)nc(NCc3ccccc3OC)c2c1C | ? | -14%[46.1 µM] | -5% | -73* | ? | i
O=C(Cc1cccs1)N/N=C\c1ccc([N+](=O)[O-])s1 | ? | nt | ? | -10 | nt | ?
CCOc1ccc(/C=C2\C(=O)c3ccccc3OC2c2ccccc2)cc1 (centres undefined) | 3% | ? | nt | -99* | -9% | nt
Cc1cc(C)cc(-n2c(SCC(=O)N3CCC(C)CC3)nc3c([nH]c4ccccc43)c2=O)c1 | nt | 12%[46.1 µM] | -6% | 25 | nt | -8%
CCOCCN1CCN(c2c(C)c(C)nc3cc(-c4cc(OC)cc(OC)c4)nn23)CC1 | ? | -32% | -27% | -84* | -1% | ?
COC(=O)C1[C@H]2[C@@H]3[C@H](c4ccc(C)o4)Nc4ccc(Cl)cc4[C@@H]3N(C(=O)OC(C)(C)C)[C@@H]12 (some centres undefined) | nt | nt | nt | -36 | nt | nt
COc1ccc(OC)c(S(=O)(=O)N2CCC(C(=O)N3CCN(c4ccc(F)cc4)CC3)CC2)c1 | ? | 4% | -15% | -62* | -15% | -17%
COC(=O)N1C(c2ccccc2)=Cc2ccccc2C1C1(C(=O)OC)CCCC1=O (centres undefined) | nt | ? | nt | nt | -1%[14.2 µM] | nt
CCCS(=O)(=O)c1nc(S(=O)(=O)c2ccc(C)cc2)c(N2CCN(C)CC2)s1 | 5% | nt | nt | ? | nt | nt
Cc1ccc(NC(=O)C(=O)NCC(c2ccc3c(c2)OCO3)N2CCOCC2)c(C)c1 (centres undefined) | nt | -3%[46.1 µM] | -9% | 1 | nt | -14%
COc1ccccc1C(=O)NNC1=C(C(=O)C(F)(F)F)CCC1 | ? | ? | 7% | -100* | ? | -9%
CCCn1c(CCC(=O)Nc2cc(C(=O)OC)cc(C(=O)OC)c2)nc2cccnc21 | nt | -17%[46.1 µM] | -5% | 13 | 11%[46.1 µM] | -15%
O=C(O)c1c(-c2ccccc2)cnc2ccccc12 | nt | nt | -13% | -34 | nt | -18%
Cc1ccc(C)c(NC(=O)CN2CCN(C3CCCCC3)C(=O)C2=O)c1 | nt | 2%[46.1 µM] | -4% | 6 | nt | -13%
CCOc1ccc(Cn2c(=O)sc3ccccc32)cc1OC | 10µM* | nt | nt | ? | nt | nt
O=C(N/N=C/c1c[nH]c2ccccc12)c1ccccc1 | 11% | nt | nt | 33 | nt | nt
CCCN(CCC)C(=O)Cn1c(=O)n(-c2cccc(C)c2)c(=O)c2c1c1cc(OC)ccc1n2C | nt | -15%[46.1 µM] | -10% | -29 | -15%[46.1 µM] | -7%
CCC[C@H](CCC(=O)Nc1ccc(C(=O)OCC)cc1)C(=O)O | nt | nt | nt | nt | -6% | nt

Compound activity deposited in PubChem BioAssay by National Center for Advancing Translational Sciences (NCATS).
